Results taken from ChEMBL document CHEMBL4513146, “CO-ADD screening of Karazin Kharkiv National University (Ukraine) compounds”.
Potency and affinity values are given separately.

These compounds were tested on Cryptococcus neoformans. Conditions: Concentration 32 ug.mL-1; ASSAY_TEST Inhibition of Fungal Growth; detection method Resazurin; Absorption (OD600-OD570); plate type 384well; NBS; CORNING #3640.

| Compound | Inhibition |
| --- | --- |
| COC(=O)c1ccccc1NC(=O)Cn1nc2c3cc(-c4ccc(Cl)cc4)nn3ccn2c1=O | -15.71% |
| CCCN(C)c1nccn2c(=O)n(CC(=O)Nc3ccc(F)cc3)nc12 | -8.83% |
| COc1ccc(NC(=O)Cn2nc3cc(C)nc(Nc4ccc(F)cc4)n3c2=O)cc1F | -3.63% |
| COc1ccc(NC(=O)Cn2c(=O)c3nnc(C)n3c3ccccc32)cc1Cl | -20.99% |
| Cc1ccc(NC(=O)CSc2nc3ccccc3n3c(C)nnc23)cc1C | -14.42% |
| O=C(Cn1nc2c3c4c(sc3ncn2c1=O)CCCC4)NCc1ccc(F)cc1 | -14.13% |
| COc1ccc(NC(=O)Cn2nc3c(N4CCCC4)nccn3c2=O)cc1Cl | -15.33% |
| CC(C)NC(=O)CSc1nnc2c(=O)n(-c3ccccc3)ccn12 | -5.87% |
| CCc1ccc(N(Cc2ccccc2F)S(=O)(=O)c2cccn3c(CC)nnc23)cc1 | -5.13% |
| COc1ccc(N(Cc2ccc(C)cc2)S(=O)(=O)c2ccc3nnc(C)n3c2)cc1 | -1.52% |
| CCCn1c(=O)c2sccc2n2c(=O)n(CC(=O)c3ccccc3)nc12 | -9.13% |
| CCCCc1ccc(NC(=O)Cn2nc3c(N4CC(C)CC(C)C4)nccn3c2=O)cc1 (centres undefined) | -10.16% |
| Cc1cccc(CN(c2ccc(C(C)C)cc2)S(=O)(=O)c2cccn3c(C)nnc23)c1 | -9.59% |
| CC(C)c1nnc2c(=O)n(CC(=O)Nc3ccc(Br)cc3F)c3ccccc3n12 | -15.71% |
| Cc1ccc(-c2ccc3nnc(CCC(=O)NCc4ccc(C(F)(F)F)cc4)n3n2)cc1C | -1.58% |
| Cc1cc2nn(CC(=O)Nc3cc(F)ccc3C)c(=O)n2c(Nc2ccc(F)c(C)c2)n1 | -9.62% |
| Cc1ccc(C)c(CN(c2ccc(F)c(F)c2)S(=O)(=O)c2cccn3cnnc23)c1 | -7.27% |
| CC(=O)c1cccc(NC(=O)Cn2nc3c(N4CCN(c5ccccc5C)CC4)nccn3c2=O)c1 | -6.16% |
| CSc1cccc(NC(=O)Cn2c(=O)c3nnc(C)n3c3ccccc32)c1 | -2.25% |
| O=C(Cn1nc2c3cc(F)ccc3ncn2c1=O)Nc1ccc2c(c1)OCO2 | -3.11% |

| Compound | Inhibition |
| --- | --- |
| Cc1oc(-c2cccc(Cl)c2)nc1CSc1nc2ccccc2n2c(C(C)C)nnc12 | -17.47% |
| Cc1cc(C)cc(Oc2nccn3c(=O)n(CC(=O)Nc4ccc(Cl)cc4F)nc23)c1 | -7.4% |
| COC(=O)c1sccc1NC(=O)Cn1nc2c(Oc3ccc(C)cc3)nc3ccccc3n2c1=O | -31.95% |
| COc1cccc(Oc2nccn3c(=O)n(CC(=O)Nc4ccc(C)cc4Cl)nc23)c1 | -10.48% |
| CCOc1ccc(-n2ccn3c(SCC(=O)c4c(C)[nH]c5ccccc45)nnc3c2=O)cc1 | -13.8% |
| O=C(Cn1nc2c(N3CCOCC3)nccn2c1=O)Nc1ccccc1Br | -7.57% |
| CCN(CCCNC(=O)CCc1nnc2ccc(-c3ccc(C)c(C)c3)nn12)c1ccccc1 | -7.8% |
| CC(C)c1ccc(NC(=O)Cn2nc3ccc(SCc4ccc(Cl)cc4)nn3c2=O)cc1 | -27.26% |
| CCOc1ccc(NC(=O)Cn2nc3c(Sc4ccc(C)cc4C)nccn3c2=O)cc1 | -11.66% |
| Cc1ccc(Oc2nccn3c(=O)n(CC(=O)Nc4ccccc4C(F)(F)F)nc23)cc1 | -7.72% |
| CC(C)c1nnc2c(=O)n(CC(=O)Nc3cccc(C#N)c3)c3ccccc3n12 | -33.67% |
| CSc1cccc(NC(=O)Cn2nc3c(N4CCCC4)nccn3c2=O)c1 | -5.38% |
| O=C(CSc1nnc2c(=O)n(-c3cccc(F)c3)ccn12)NCCc1ccccc1 | -10.18% |
| CCOc1ccc(-n2ccn3c(SCC(=O)NCc4cccc(OC)c4OC)nnc3c2=O)cc1 | -8.08% |
| COc1cccc(-n2ccn3c(SCC(=O)Nc4ccccc4F)nnc3c2=O)c1 | -12.13% |
| CCc1ccccc1Sc1nccn2c(=O)n(CC(=O)N3CCN(c4ccccc4)CC3)nc12 | -19.52% |
| O=C(Cn1nc2c3sc(N4CCCC4)nc3ncn2c1=O)Nc1ccccc1Cl | -9.84% |
| O=S(=O)(c1ccc2nncn2c1)N(Cc1ccccc1F)c1ccc(F)c(F)c1 | -2.71% |
| CC(C)c1nnc2c(=O)n(CC(=O)Nc3cccc(Br)c3)c3ccccc3n12 | -13.28% |
